Data published in PubChem BioAssay (NCI).
Compounds without any hit were thinned out: in the full panel of roughly 83,000, 20% have a hit.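 Method: cells in 96-well plates; compound added at one concentration; 48 h incubation; percent growth measured; values under 10 scored active.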 Values without a mark were called inactive. The source made the active and inactive calls.

Each compound was assayed on COLO 205 colon (assay: NCI-60 one-dose screen, 48 h (100 = growth as untreated, 0 = no growth, -100 = all killed)). Details: 10 µM unless noted.

| SMILES | growth |
| --- | --- |
| COc1ccc(OC)c(N(CCN2C(=O)c3ccccc3C2=O)C(=O)CCl)c1 | 80.6% |
| O=C(NC1CCN(Cc2ccccc2)CC1)c1cc(C(=O)NC2CCN(Cc3ccccc3)CC2)cc(C(=O)NC2CCN(Cc3ccccc3)CC2)c1 | 108% |
| CCOC(=O)c1c(Cl)c2c(n1Cc1ccccc1)-c1oncc1CCC2 | 56.9% |
| O=C(/C=C/c1ccccn1)c1ccc(OCc2nnc(-c3ccc(Cl)cc3)o2)cc1 | -40.1% (active) |
| CSc1nc2c(c(=O)n1C)N=C1c3ccccc3C(=O)C1C(c1ccccc1)N2 (centres undefined) | 73.5% |
| CC/C=C\C[C@H](O)C/C=C1/C(=O)C=C[C@@H]1C/C=C\CCCC(=O)OCCS(=O)(=O)c1ccccc1 | 43.6% |
| Cc1cc(Nc2ccc(OCc3ccccc3)cc2)nc2cc(O)ccc12 | 21.9% |
| CSc1nc2c(c(=O)[nH]1)N=C1c3ccccc3C(=O)C1C(c1ccc(F)cc1)N2 (centres undefined) | 53.4% |
| CCOc1ccccc1CN1CCc2nc3cc(C(C)(C)C)[nH]n3c(=O)c2C1 | 112% |
| O=C(NC(=S)Nc1cccc(NC(=S)NC(=O)c2ccccc2)c1)c1ccccc1 | 56.5% |
| CCOC(=O)c1c2c(n3cccc(Cl)c13)C(=O)c1ncccc1C2=O | 73.5% |
| O=C(NN1C(=O)CSC1c1ccc(Cl)cc1)c1[nH]c2ccc(F)cc2c1-c1ccccc1 (centres undefined) | 13.6% |
| COc1ccc(-n2c(C(O)c3ccccc3)nn(CN3CCOCC3)c2=S)cc1 (centres undefined) | 112% |
| CCCC(=O)CC(C)=O.CCCC(=O)CC(C)=O.[Cu] | 97.4% |
